In the library only some 8.2% were active in any assay of this set; here they are far more common.
MCF10A rereplic: A quantitative high throughput screen for small molecules that induce DNA re-replication in MCF 10a normal breast cells. actives 2.9% (n = 350,000). Potency, µM (top dose mostly 46.1 µM), for the others: at the highest dose activity, positive = re-replication, most hits filed as activators. MCF 10A DNA re-replication, Hoechst nuclear intensity, 48 h; further: % of control where 0% means no effect; nearly all actives have a fitted effect of over 50% in size
SW480 rereplic: A quantitative high throughput screen for small molecules that induce DNA re-replication in SW480 colon adenocarcinoma cells; SW480 DNA re-replication, Hoechst DNA content imaging, 48 h; actives 1.8% (n = 340,000); AID 624297, 2012; Potency, µM (highest dose often 46.1 µM), for inactives: at the top dose re-replication activation, most hits filed as activators; further: % of control where 0% means no effect; nearly all actives have a fitted effect of over 55% in size
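Hoechst fluorescence of nuclei (405 nm excitation, 500-530 nm emission) measured by plate-scanning imager after 48 hr compound exposure at 37 C; re-replication scored as increased number of nuclei with elevated intensity.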
KB-3-1 tox: qHTS assay for MDR1-selective chemotherapeutics: Primary screen using the parental adenocarcinoma cell KB-3-1; KB-3-1 viability, CellTiter-Glo ATP luminescence, 72 h; Potency, µM (highest dose often 46.1 µM), usual class: cytotoxic; actives 1.4% (n = 400,000); further: on the % scale 0 is the no-effect control and ±100 the full control effect; nearly all actives have a fitted effect of over 60% in size
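Parental KB-3-1 viability, qHTS format: 72 h compound exposure, 37 °C; CellTiter-Glo; media-only wells and DMSO plates as controls; concentration-effect fits on corrected data.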
ELG1 repair inh: qHTS screen for small molecules that inhibit ELG1-dependent DNA repair in human embryonic kidney (HEK293T) cells expressing luciferase-tagged ELG1 | HEK293T ELG1-luciferase reporter, luminescence, 16 h; DNA damage induced by 5-fluorouridine | Potency, µM (doses to about 46.1 µM), for the others: at the highest dose activity change, negative = inhibition, hits mostly inhibitors | actives 2.3% (n = 330,000) | AID 504467, 2011; further: on the % scale 0 is the no-effect control and ±100 the full control effect; nearly all actives have a fitted effect of over 55% in size
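Step one: seed 2,000 cells per well. Step two: pin-transfer compound or DMSO alongside 5-fluorouridine. Step three: incubate 16 hr, 37 °C, 5% CO2. Step four: add ONE-Glo, wait 30 min, read luminescence.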
KB-V1 cytotox: qHTS assay for MDR1-selective chemotherapeutics: Primary screen using the drug-selected MDR subline cells KB-V1. KB-V1 MDR cells viability, CellTiter-Glo, 72 h. Potency, µM (highest dose often 46.1 µM), actives largely listed as cytotoxic. actives 3.4% (n = 400,000); further: on the % scale 0 is the no-effect control and ±100 the full control effect; nearly all actives have a fitted effect of over 60% in size
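Cytotoxicity via CellTiter-Glo luminescence after 72 h compound exposure at 37 degrees C. Cells: drug-selected KB-V1 line, DMEM phenol-red free plus 10% FBS. Compounds tested at multiple concentrations; normalized data fitted to concentration-effect curves.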
An asterisk follows results filed as active; i = inactive; ? = inconclusive; nt = not tested or not shown; ! = not active in a repeat; [ ] = another dose, or the depositor's remark. The call rests on the fitted dose curve; in most records, active means well fitted curve in the direction sought with a large enough effect; inconclusive means small, poorly fitted or top-dose-only effect, or another doubt; inactive means no such curve, though single readings can be large; an effect the other way counts as inactive or inconclusive. Potency means the concentration at half of the fitted maximal effect.

SMILES | MCF10A rereplic | SW480 rereplic | KB-3-1 tox | ELG1 repair inh | KB-V1 cytotox
Cc1cc(Cl)c(S(=O)(=O)N2CCCCCC2)cc1OCC(N)=O | 2% | -2% | i | ? | i
CCOc1ccc(-c2nonc2NC(=O)c2oc3cc(Br)ccc3c2C)cc1 | nt | nt | 3.7µM* | nt | ?
Cc1ccc(S(=O)(=O)N2CCCc3cc(NC(=O)c4ccccc4Cl)ccc32)cc1 | nt | nt | i | nt | i
Cc1ccc(-c2csc3ncnc(N4CCN(c5ccccc5O)CC4)c23)cc1 | ? | 18% | ? | 5.8µM* | ?
CNC(=S)N(CCc1cccc(C)c1)Cc1cc2cc(OC)c(OC)cc2[nH]c1=O | -4% | -15% | i | 13µM* | ?
Cc1cc(Cl)ccc1-n1c(CCC(=O)O)ccc1-c1cccs1 | nt | nt | i | nt | ?
O=C(N/N=C/c1ccc([N+](=O)[O-])cc1)c1cc(C2CC2)nc2ccccc12 | ? | ? | ? | ? | i
C=CCN1C(=O)c2cccc3c(N4CCCCC4)ccc(c23)C1=O | 16µM* | ? | i | 1% | i
COc1ccc2c(-c3ccccc3)cc(N3CCOCC3)nc2c1 | 21µM* | 1% | i | -18% | i
CCOC(=O)c1c(N2C(=O)Nc3cc(Cl)c(Cl)cc3N2O)sc2c1CCCCC2 | 2.3µM* | 0% | i | 0% | i
Cc1cc(C)nc(Sc2ncnc3sc4c(c23)CCC4)n1 | -182%[0.0737 µM] | 13µM* | ? | ? | ?
COc1ccc(-c2nnc(SCC(=O)Nc3nc4ccccc4s3)n2C)cc1 | 1% | 1% | i | -3% | i
Cc1cc(NC(=O)c2cc(Cl)ccc2Cl)ccc1-c1cc2ccccc2oc1=O | nt | nt | i | nt | i
COc1cc(C(=O)NCCCNc2ccc([N+](=O)[O-])cc2)cc(OC)c1OC | 1% | 3% | i | ? | 21µM*
O=C1c2ccccc2C(=O)N1CCc1csc(-c2cccc(Cl)c2)n1 | ? | 8% | i | -22% | ?
CC(=O)OC[C@H]1O[C@@](COC(C)=O)(O[C@H]2O[C@H](COC(C)=O)[C@@H](OC(C)=O)[C@H](OC(C)=O)[C@H]2OC(C)=O)[C@@H](OC(C)=O)[C@@H]1OC(C)=O | -5% | -5% | nt | nt | nt
CCC(C(=O)NC1CCCC1)N(C(=O)Cn1nnc(-c2ccc(C)o2)n1)c1ccc(OC)cc1 (stereo unspecified) | 23% | ? | i | -1% | ?
COC(=O)Cn1ncc2c3ccccc3n(Cc3ccccc3)c2c1=O | 8% | 0% | i | 4% | 23µM*
Cc1ccc(CN2COc3ccc4c(C)cc(=O)oc4c3C2)cc1 | nt | nt | i | nt | ?
CN1CCN(CC(=O)N2c3ccccc3C(C)(c3ccccc3)CC2(C)C)CC1 (stereo unspecified) | ? | 21µM* | ? | -10% | ?
CSC1=NC(C(Cl)(Cl)Cl)N=C(c2ccccc2)N1 (stereo unspecified) | ? | ? | 3.3µM* | ? | 5.8µM*
CCOC(=O)[C@]12CCCC=C1N(Cc1cccc3ccccc13)C(=O)[C@H](CC(=O)N1CCCCC1)C2 | nt | nt | ? | nt | 9.2µM*
CN(CC(=O)Nc1ccc(N2CCOCC2)cc1)C(=O)CCc1cc(C(C)(C)C)c(O)c(C(C)(C)C)c1 | 19% | 2% | i | 5% | 3.7µM*
Cn1nccc1C(=O)c1ccc(Cl)cc1 | -15% | -14% | i | 6% | i
Oc1ccc(F)c2cccnc12 | ? | ? | i | -3% | i
SMILES | MCF10A rereplic | SW480 rereplic | KB-3-1 tox | ELG1 repair inh | KB-V1 cytotox
O=C(c1cc(N2C(=O)C3C4CCC(C4)C3C2=O)ccc1Cl)N1CCN(c2ccc(F)cc2)CC1 (stereo unspecified) | ? | -2% | ? | ? | 2.6µM*
CCOC(=O)N1CCN(C(=O)CSCC(=O)Nc2nc(-c3ccc(OC)cc3)cs2)CC1 | ? | 9% | ? | 0% | 21µM*
CCOc1ccc(C(=O)NC(C(=O)NCC2CCCO2)C(C)C)cc1 (stereo unspecified) | 3% | -6% | i | 23µM* | i
Cc1cc(N2CCOCC2)nc2ccc(NC(=S)NCCC(C)C)cc12 | ? | -2% | i | ? | i
COCCCNC(=O)CN1C(=O)c2cccnc2Sc2ccccc21 | nt | nt | i | nt | i
COC(=O)c1ccc(Cn2c(C)c(C(=O)Nc3cccc(Oc4ccccc4)c3)sc2=O)o1 | nt | nt | ? | nt | 12µM*
CC(C)C(=O)Nc1ccc(S(=O)(=O)N2CCC(c3nc4ccccc4[nH]3)CC2)cc1 | 4% | -5% | i | 5.8µM* | i
Cc1noc(/C=C/c2nn(C)cc2Cl)c1[N+](=O)[O-] | 21µM* | ? | ? | ? | ?
C#CCOCCOCCOCCNc1nc(N2CCN(C(=O)CCCCCCCCCCNC(=O)Cn3cc(CCCCCN)nn3)CC2)nc(N2CCN(C(=O)CCCCCCCCCCNC(=O)Cn3cc(CCCCCN)nn3)CC2)n1 | -3% | -7% | i | 27% | i
Cc1cc(C(=O)COC(=O)c2ccc(O)cc2O)c(C)n1-c1ccccc1 | ? | -5% | ? | ? | 16µM*
CCc1nc2ccc(C(=O)N3CCCCC3)cn2c1N(CCC(C)C)CCN(C)C | nt | nt | i | nt | i
CCn1c(=NC(=O)C2COc3ccccc3O2)sc2c(OC)ccc(OC)c21 (stereo unspecified) | 16% | -24% | i | 0% | 9.2µM*
CCc1ccc(NC(=O)N(CCN2CCOCC2)Cc2ccc3c(c2)CCCN3CC)cc1 | 18% | 0% | i | ? | 21µM*
Cc1nc2ccccc2c(=O)n1NC(=O)c1ccccc1Br | 8% | 1% | i | -3% | i
CSc1nc(N)nc(SCC(=O)OC(C)C)c1C#N | -1% | -1% | i | ? | ?
CC(C)(C)OC(=O)N1CCC(NC(=O)c2[nH]cnc2C(=O)Nc2cccc(Cl)c2)CC1 | -11% | 1% | i | 18µM* | ?
Cc1ccc(S(=O)(=O)N(CC(=O)NCc2ccncc2)Cc2ccccc2F)cc1 | -1% | 7% | i | 0% | ?
Cc1cc(C(=O)Nc2cnn(Cc3ccc(Cl)cc3Cl)c2)no1 | 13% | -1% | i | -5% | 13µM*
CCCN(CCC)C1=CC(=[N+]2CCCC2)CC(C)(C)C1 | -1% | -4% | 2.6µM* | ? | i
CCOc1ccc(S(=O)(=O)N2CCOCC2)cc1NC(=O)CSCC(=O)Nc1ccc(C)cc1 | -2% | 1% | i | -9% | i
Cc1nn2c(=O)cc(COC(=O)c3c(F)cccc3Cl)nc2s1 | 2% | -11% | i | ? | i
CCn1c(-c2nonc2NC(=O)c2ccccc2)nc2ccccc21 | 9% | -3% | i | -8% | ?
CCOC(=O)c1ccc(NC(=S)N2CCSC2c2ccc(Cl)cc2)cc1 (stereo unspecified) | ? | -1% | i | 10% | ?

Screening results from PubChem BioAssay.
